For some of these results: Measured potencies and affinities stand elsewhere.
Key:
Parameters in all cases: scale not given: direction of the effect not stated beside the values
[1] = target: Protein translocase subunit SecA (Escherichia coli (strain K12)) (UniProt P10408); experiment: Assay to Identify E. coli SecA ATPase Inhibitors; format: functional; details: 30 µM
[2] = target: T1, Ubiquitin-activating enzyme e1, putative (Leishmania donovani (strain BPK282A1)) (UniProt E9BSI1); experiment: Leishmania donovani Ubiquitin Activating Enzyme (LdE1); format: functional; details: 30 µM
T1 sequence (whole entry): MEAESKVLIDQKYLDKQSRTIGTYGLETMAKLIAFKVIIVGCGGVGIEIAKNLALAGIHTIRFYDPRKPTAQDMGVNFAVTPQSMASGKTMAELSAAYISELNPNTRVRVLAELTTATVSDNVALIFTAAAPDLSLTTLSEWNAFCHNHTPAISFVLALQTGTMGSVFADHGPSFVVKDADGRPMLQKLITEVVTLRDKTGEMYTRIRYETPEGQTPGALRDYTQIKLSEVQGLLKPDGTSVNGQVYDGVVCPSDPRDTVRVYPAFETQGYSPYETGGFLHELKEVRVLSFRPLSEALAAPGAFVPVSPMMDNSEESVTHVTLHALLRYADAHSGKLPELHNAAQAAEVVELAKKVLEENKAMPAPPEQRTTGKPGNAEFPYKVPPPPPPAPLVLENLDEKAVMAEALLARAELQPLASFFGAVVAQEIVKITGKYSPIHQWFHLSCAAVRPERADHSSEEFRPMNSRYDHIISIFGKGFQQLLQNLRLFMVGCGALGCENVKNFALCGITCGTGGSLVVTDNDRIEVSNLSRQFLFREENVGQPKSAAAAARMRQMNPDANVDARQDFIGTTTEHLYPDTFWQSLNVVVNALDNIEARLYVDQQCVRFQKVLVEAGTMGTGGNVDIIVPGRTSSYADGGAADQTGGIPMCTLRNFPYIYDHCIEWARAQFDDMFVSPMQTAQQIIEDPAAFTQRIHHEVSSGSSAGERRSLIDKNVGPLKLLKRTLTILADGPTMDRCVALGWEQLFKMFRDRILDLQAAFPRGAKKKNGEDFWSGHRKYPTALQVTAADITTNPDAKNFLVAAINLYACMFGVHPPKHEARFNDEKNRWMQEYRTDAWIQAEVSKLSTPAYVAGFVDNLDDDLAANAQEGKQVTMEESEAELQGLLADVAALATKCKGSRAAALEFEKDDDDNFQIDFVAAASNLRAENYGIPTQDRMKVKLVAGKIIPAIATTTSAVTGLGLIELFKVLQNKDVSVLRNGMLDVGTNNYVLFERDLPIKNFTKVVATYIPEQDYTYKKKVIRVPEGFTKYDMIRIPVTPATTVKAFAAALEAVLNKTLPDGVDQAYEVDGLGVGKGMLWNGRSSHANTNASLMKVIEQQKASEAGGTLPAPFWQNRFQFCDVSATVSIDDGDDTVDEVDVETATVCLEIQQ

[3] = target: Sialic acid-binding Ig-like lectin 9 (Homo sapiens) (UniProt Q9Y336); experiment: Hs-Siglec9 ALPHAscreen SOP 20170721; details: 10 µM
Sialic acid-binding Ig-like lectin 9 (Homo sapiens), sequence (Q9Y336 whole entry): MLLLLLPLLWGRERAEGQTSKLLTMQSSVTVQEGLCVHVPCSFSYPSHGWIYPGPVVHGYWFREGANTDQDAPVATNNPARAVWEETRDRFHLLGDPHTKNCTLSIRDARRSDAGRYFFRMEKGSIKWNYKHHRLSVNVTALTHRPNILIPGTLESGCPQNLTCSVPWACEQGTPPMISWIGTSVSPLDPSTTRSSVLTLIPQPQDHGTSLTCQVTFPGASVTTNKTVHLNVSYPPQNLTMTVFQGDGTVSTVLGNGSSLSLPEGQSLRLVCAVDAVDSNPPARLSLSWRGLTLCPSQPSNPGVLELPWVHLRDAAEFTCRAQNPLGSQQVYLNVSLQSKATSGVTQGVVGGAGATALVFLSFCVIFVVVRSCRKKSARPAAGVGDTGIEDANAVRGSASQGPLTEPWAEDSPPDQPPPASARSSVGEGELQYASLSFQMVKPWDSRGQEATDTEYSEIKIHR

Trypanosoma cruzi = experiment: Trypanosoma cruzi phosphomannomutase and mannose-1-phosphate guanylyltransferase assay; format: functional; details: 10 µM
[4] = target: T2, Arginase-2, mitochondrial (Homo sapiens) (UniProt P78540); experiment: in vitro enzyme assay to detect the production of urea directly proportional to the activity of Arginase II; format: functional; details: 33.3 µM; further: in the data most compounds retested in dose-response had high values
T2 sequence (whole entry): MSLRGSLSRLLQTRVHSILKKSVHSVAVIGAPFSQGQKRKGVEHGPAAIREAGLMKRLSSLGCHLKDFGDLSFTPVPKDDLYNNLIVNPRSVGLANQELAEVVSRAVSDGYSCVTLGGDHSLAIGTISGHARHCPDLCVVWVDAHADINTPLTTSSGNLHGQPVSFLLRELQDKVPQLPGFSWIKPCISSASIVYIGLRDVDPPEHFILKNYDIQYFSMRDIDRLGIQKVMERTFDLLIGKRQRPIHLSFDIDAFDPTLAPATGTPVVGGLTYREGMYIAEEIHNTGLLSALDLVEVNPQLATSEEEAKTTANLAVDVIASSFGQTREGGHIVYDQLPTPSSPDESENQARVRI

[5] = target: T3, Proteasome subunit beta (Trypanosoma cruzi) (UniProt O96673); experiment: Trypanosoma cruzi proteasome chymotrypsin-like activity (TcProtChymo) assay.; further: in the data most compounds retested in dose-response had high values; format: functional; details: 9.37 µM
T3 sequence (whole entry): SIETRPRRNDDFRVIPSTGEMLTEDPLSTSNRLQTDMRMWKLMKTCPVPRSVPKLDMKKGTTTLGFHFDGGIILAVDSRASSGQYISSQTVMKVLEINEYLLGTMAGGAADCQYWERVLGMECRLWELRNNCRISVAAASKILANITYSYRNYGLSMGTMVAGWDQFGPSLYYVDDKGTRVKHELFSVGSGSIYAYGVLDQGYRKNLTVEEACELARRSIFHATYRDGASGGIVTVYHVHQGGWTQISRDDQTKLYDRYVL

Homo sapiens = species on record: Homo sapiens; experiment: To identify inhibition of the IFN signalling (Jak-Stat) pathway via expression of an eGFP reporter gene under the control of an IFN-stimulated response element (ISRE) containing MxA promoter.; format: functional; details: 30 µM
[6] = target: T4, Tyrosyl-tRNA synthetase, putative (Trypanosoma cruzi (strain CL Brener)) (UniProt Q4DSP6); experiment: Trypanosoma cruzi tyrosyl tRNA synthetase (TcYRS) _High Tyrosine SOP; format: functional; details: 30 µM; further: in the data most compounds retested in dose-response had high values
T4 sequence (whole entry): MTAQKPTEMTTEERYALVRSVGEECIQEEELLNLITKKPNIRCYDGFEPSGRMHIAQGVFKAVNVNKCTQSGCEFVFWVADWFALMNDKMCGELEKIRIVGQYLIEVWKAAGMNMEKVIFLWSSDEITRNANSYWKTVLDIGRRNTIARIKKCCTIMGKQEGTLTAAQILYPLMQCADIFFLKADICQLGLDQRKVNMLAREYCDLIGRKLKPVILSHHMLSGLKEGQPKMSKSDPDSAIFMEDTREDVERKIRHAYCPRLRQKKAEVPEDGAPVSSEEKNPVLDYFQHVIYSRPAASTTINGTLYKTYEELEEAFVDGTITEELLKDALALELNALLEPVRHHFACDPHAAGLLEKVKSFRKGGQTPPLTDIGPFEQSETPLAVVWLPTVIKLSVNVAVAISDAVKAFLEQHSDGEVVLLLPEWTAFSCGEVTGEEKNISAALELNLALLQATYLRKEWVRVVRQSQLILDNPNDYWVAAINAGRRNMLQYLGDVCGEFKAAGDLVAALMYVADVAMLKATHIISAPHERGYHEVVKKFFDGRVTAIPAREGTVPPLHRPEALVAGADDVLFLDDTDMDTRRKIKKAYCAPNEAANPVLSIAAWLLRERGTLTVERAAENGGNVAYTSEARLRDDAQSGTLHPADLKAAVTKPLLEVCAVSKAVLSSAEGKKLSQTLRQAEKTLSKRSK

[7] = target: T4, Tyrosyl-tRNA synthetase, putative (Trypanosoma cruzi (strain CL Brener)); experiment: Trypanosoma cruzi tyrosyl tRNA synthetase (TcYRS) SOP; format: functional; details: 30 µM
[8] = target: Chromo domain-containing protein 1 (Saccharomyces cerevisiae (strain ATCC 204508 / S288c) (Baker's yeast)) (UniProt P32657); experiment: ScCHD-1 Enzyme Inhibition Assay; format: functional; details: 30 µM; further: in the data most compounds retested in dose-response had high values
Chromo domain-containing protein 1 (Saccharomyces cerevisiae (strain ATCC 204508 / S288c) (Baker's yeast)), sequence (P32657 whole entry, the tested form may be a part): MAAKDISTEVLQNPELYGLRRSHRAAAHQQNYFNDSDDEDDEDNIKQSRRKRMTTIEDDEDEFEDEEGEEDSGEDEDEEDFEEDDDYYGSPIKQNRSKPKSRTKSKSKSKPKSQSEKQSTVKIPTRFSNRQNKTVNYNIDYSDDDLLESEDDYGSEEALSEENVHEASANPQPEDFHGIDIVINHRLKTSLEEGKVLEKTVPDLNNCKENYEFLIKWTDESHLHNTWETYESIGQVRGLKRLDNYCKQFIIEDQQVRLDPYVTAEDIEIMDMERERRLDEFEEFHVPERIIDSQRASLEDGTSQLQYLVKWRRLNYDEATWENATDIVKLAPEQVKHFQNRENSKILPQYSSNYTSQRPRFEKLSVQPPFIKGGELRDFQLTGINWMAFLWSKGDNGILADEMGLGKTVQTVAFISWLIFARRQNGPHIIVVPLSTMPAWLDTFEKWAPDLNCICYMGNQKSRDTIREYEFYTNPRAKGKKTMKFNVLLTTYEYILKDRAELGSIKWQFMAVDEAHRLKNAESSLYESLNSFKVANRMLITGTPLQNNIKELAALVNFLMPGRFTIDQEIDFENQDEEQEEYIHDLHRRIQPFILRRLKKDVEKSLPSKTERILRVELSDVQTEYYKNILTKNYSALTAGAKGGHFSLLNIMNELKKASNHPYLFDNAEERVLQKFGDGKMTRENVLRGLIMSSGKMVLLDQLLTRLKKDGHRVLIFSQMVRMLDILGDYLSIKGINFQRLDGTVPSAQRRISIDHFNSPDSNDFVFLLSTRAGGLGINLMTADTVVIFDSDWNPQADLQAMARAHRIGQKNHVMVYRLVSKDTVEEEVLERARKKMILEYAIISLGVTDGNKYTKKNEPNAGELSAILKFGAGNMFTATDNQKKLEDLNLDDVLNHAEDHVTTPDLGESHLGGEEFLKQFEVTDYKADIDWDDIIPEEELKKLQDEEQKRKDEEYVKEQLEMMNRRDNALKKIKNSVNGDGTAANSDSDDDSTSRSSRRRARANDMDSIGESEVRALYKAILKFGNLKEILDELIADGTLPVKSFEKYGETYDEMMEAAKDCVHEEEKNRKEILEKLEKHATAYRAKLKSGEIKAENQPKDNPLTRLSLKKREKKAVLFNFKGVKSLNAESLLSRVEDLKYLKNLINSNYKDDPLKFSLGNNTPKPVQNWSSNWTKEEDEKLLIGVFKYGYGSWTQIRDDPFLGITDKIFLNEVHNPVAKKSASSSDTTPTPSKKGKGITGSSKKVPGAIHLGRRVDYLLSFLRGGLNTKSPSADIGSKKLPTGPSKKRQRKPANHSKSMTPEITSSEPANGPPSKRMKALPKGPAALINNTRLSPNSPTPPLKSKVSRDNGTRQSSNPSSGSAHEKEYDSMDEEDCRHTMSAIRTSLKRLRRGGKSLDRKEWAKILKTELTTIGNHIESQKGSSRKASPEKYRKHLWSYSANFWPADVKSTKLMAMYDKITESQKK

Protein translocase subunit SecA (Escherichia coli (strain K12)), sequence (P10408 whole entry): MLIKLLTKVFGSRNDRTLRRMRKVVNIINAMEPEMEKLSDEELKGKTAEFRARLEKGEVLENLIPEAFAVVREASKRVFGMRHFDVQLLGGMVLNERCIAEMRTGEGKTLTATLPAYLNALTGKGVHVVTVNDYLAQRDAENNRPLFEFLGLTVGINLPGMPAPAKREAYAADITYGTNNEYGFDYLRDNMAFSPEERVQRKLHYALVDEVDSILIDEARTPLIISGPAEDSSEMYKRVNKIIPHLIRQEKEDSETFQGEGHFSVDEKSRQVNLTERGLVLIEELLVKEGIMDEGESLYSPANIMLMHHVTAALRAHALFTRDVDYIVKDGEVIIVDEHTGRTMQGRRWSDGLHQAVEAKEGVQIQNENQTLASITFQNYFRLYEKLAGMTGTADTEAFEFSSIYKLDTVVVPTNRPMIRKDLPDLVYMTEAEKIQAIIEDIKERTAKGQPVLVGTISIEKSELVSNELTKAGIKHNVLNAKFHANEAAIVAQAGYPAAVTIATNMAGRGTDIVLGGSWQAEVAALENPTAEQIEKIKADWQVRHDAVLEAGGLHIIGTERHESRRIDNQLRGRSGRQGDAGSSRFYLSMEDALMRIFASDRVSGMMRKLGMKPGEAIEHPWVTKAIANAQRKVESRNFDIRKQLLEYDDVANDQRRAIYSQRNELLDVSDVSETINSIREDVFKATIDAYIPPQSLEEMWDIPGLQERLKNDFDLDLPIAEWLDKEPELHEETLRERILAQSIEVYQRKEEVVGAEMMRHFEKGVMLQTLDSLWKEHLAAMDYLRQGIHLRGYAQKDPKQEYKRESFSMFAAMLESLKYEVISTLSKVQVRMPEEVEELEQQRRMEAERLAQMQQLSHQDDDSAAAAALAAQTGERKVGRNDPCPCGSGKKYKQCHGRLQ

| Compound | Percent Effect [1] | Percent Effect [2] | Percent Effect [3] | Percent Effect (Trypanosoma cruzi) | Percent Effect [4] | Percent Effect [5] | Percent Effect (Homo sapiens) | Percent Effect [6] | Percent Effect [7] | Percent Effect [8] |
| --- | --- | --- | --- | --- | --- | --- | --- | --- | --- | --- |
| CCc1nccn1-c1cncc(C2CCCN2Cc2cccnc2)n1 (stereo not given) | -0.52% | 9.33% | 4.5% | 1.38% | 0.443% | 13.3% | -9.84% | 6.35% | 20% | -22.2% |
| O=C(c1ncccn1)N1C[C@H]2CCC[C@@]2(COCc2cccnc2)C1 | -6.88% | 3.9% | -0.0107% | -1.46% | -4.45% | 10.3% | 89.1% | -2.63% | -7.69% | -1.21% |
| CN1CC(c2ccccc2)CC12CCN(C(=O)c1cncc(Cl)c1)CC2 (stereo not given) | -4.25% | 5.41% | 3.4% | -0.679% | 0.35% | 12.3% | 12.2% | 7.98% | 14.6% | -5.7% |
| Cn1cccc1-c1cc(C(=O)N2CCCC2c2cccnc2)[nH]n1 (stereo not given) | -6.61% | 18.9% | 15.5% | 5.72% | 5.94% | 16.6% | 5.26% | 4.79% | 17.1% | -2.92% |
